# Data as given in the OligoGym collection.
# Molecular target: CADM4
# Assay: pooled miR-30 sensor sort-seq; sequence = guide strand
# Conditions: shRNA
# Also: reference of the scale not given here.
row,Sequence,sensor-assay potency score (higher = more potent)
1,TGGATGACAACTATGGACCCAT,-0.33
2,TTCTCTGTCTGTACTTCCTGTC,-0.0405
3,TTATTGGACGCCTCGCAAGTGT,-0.6
4,TTTGCTGGTTCCTTGCAGCTGG,0.149
5,TTGAAGAAGAGGGTCTGCCGGG,0.128
6,TATGATCAGAAACACCAGCAGC,-1.06
7,TTTCAGCTCCTTGCGGTCCCGG,-0.888
8,AAGCTGGAAACGCTCATCCTTC,-1.15
9,ACATATGATCAGAAACACCAGC,-1.09
10,TTACGGTCCACACGAAACCGTA,-1.33

# Molecular target: CALB1
# Assay: as above
# Conditions: shRNA
row,Sequence,sensor-assay potency score (higher = more potent)
1,ATTATTAATATCCAGATCCTGT,-0.387
2,TAAGCTTAGAAATATTTTGTGG,-0.267
3,TTCGGTACAGCTTCCCTCCATC,-0.593
4,TTTAAGAAGAAAATTCTCCTGC,1.04
5,TTTTGTGTCATCAACAGTCTTG,0.226
6,TCTTGTTCAACTATATTTGTGA,0.29
7,AAACAGTATAGAAACAAGCTGA,-0.0132
8,TTAGATACAGTGTATCACTAGC,0.553
9,TGTAATATTATTAATATCCAGA,-0.351
10,TTAGGTCTGTATACTCGGCTAA,-0.144
11,TAAATCTGTAATGAGACTGTTA,0.457
12,TATGTATCCATTGCCGTCCTGA,-0.391
13,TATAAAAGAAAATACAGCCTAC,-0.236
14,TATTTTTCCATCATCTCTTTGC,-0.281
15,ATTCTTCTCGCACAGATCCTTC,-1.06
16,TATTCTTCTCGCACAGATCCTT,0.132
17,TTATTTTTTAGATACAGTGTAT,-0.499
18,TTTGTGTCATCAACAGTCTTGT,0.294
19,TAAGCATAGACTTTCTTCTTTT,-0.786
20,TGTCACATCAACTTGAACCGAT,0.787
21,TAGGTCTGTATACTCGGCTAAT,-1.02
22,TTCTCTGACAGTAAGTTTGTTG,-0.382
23,TTGATTGGTAAACTAAATCTGT,-0.119
24,TTCCCTTGTCACATCAACTTGA,0.335

# Molecular target: CAMK2N1
# Assay: as above
# Conditions: shRNA
row,Sequence,sensor-assay potency score (higher = more potent)
1,TTTCAGCACGTCATCAATCCTA,-0.00921
2,ATCTTCAATAACAACCCGCTTG,-0.788
3,TATCATCTTCAATAACAACCCG,-0.355
4,TTCAATAACAACCCGCTTGCTC,0.0759
5,ATCATCTTCAATAACAACCCGC,-0.379
